Screening results as filed in PubChem.
Rows were chosen to be rich in hits. Some 5.9% of all compounds tested hit in one or more screens of this group.
HSF1 inhib = HSF1 inhibition; activity change, negative = inhibition, % at 7.5 µM (by protocol); AID 2098; NIH3T3-HGL HSE-luciferase, MG132-induced, luminescence 8 h; hits give low values; 300,000 compounds, 0.77% hits;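 active = more than half of replicate wells show activity change below -50%, luminescence cut by over half; inconclusive = some wells, but at most half, below -50%; inactive = no replicate well below -50%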;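 also: luciferase reports HSF-1 transcriptional activity via heat shock element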
HSP90 refold inh = inhibitors of HSP90 luciferase refolding in rabbit reticulocyte lysate; luciferase refolding luminescence, 3 h; inhibition, % at 5.6 µM; 290,000 compounds, 0.91% hits;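 active = inhibition above the screen-wide mean plus 3 SD, computed separately per campaign, cut at about 16% in these data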;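 also: inhibitors lower the luminescence because luciferase stays unfolded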
HSF-1 act = increases HSF-1 driven luciferase reporter signal; NIH3T3-HGL HSF-1 luciferase reporter, MG132, 8 h; 100% = twice DMSO control signal; AID 504408; 300,000 compounds, 1.7% hits; activation, % at 9 µM;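 active = mean replicate activation of at least 50% with a set share of replicates each reaching 50%; inconclusive = only one of those two conditions met; inactive = mean below 50% and too few replicates reaching it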
DAX1 inh = NR0B1 (DAX1) inhibition; P51843; HEK293 Gal4-DAX1 luciferase reporter, luminescence; inhibition, % at 6.75 µM; 340,000 compounds, 0.99% hits; AID 504766;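 active = inhibition above the mean over all tested compounds plus 3 SD, cut at about 4.2% in these data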;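 also: inhibition shows as a rise in luminescence from relieved DAX1 repression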
Target sequence (P51843 207-470 limits assumed): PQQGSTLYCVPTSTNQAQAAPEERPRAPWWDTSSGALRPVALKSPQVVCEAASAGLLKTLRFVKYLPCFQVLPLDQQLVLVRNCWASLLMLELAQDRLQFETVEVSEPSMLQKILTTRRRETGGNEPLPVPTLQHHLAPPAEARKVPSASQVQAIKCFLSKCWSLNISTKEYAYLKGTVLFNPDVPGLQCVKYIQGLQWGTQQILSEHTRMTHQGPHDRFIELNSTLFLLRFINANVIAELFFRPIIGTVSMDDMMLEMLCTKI
FXN GAA850 act = frataxin GAA850 promoter activation. 360,000 compounds, 0.56% hits. AID 540364. HEK293 lucGAA850 FXN promoter luciferase reporter, 24 h; percent of 10 µM SAHA response. activation, % at 6 µM;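 active = activation above the average of all compounds screened plus 3 SD, cutoff fixed separately per campaign, cut at about 7.5% in these data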
AHR activator = human AHR activation; AHR-responsive luciferase reporter cells, luminescence; 320,000 compounds, 2.5% hits; AID 2796; activation, % at 5 µM; P35869; in the data active = activation above about 47%
Hits are given with their value; - = inactive; ? = inconclusive; . = not tested or not shown.

SMILES | HSF1 inhib | HSP90 refold inh | HSF-1 act | DAX1 inh | FXN GAA850 act | AHR activator
CCOC(=O)C1=C(c2ccccc2)c2ccc(OC)cc2N(S(=O)(=O)C(F)(F)F)C1C(=O)OCC (stereo unspecified) | . | . | . | - | - | .
COc1ccccc1C(=O)NC(=O)Nc1nc(-c2ccccc2)cc(C(F)(F)F)n1 | - | - | - | - | - | -
NC(=S)Cc1nc2n(n1)Cc1ccccc1-2 | - | - | - | - | - | -
O=C(CCc1ccccc1)Nc1cccc([N+](=O)[O-])c1 | -76 | - | - | - | - | -
Cn1cc(CN2CCCC(CNS(=O)(=O)c3cccc4cccnc34)C2)cn1 (stereo unspecified) | - | - | - | - | - | -
Cc1ccc(NNC(=O)CCc2ccccc2)c(C)c1 | - | - | - | - | - | -
COC(=O)c1sc(NC(=O)COc2c(C)cccc2C)nc1C | - | - | - | - | - | -
CC(C)Cn1c(N)c(C(=O)CSc2ncn[nH]2)c(=O)n(C)c1=O | . | . | . | - | - | .
Cc1ccc(-c2cnc3cc(C)nn3c2)cc1 | - | - | 57 | - | - | -
O=C(NCC(=O)N1CCN(Cc2ccccc2)CC1)c1ccccc1Cl | . | . | . | - | - | .
O=C(NC1CCCN(c2ccc(C(F)(F)F)cn2)C1)c1cc(Cl)ccc1F (stereo unspecified) | - | - | - | - | - | -
O=S(=O)(NCc1ccc(C(F)(F)F)cc1)c1ccc(-n2cnnn2)cc1 | -90.3 | - | - | - | - | -
O=C(CN1C(=O)CC(c2ccccc2)=Nc2ccccc21)NCc1ccco1 | - | - | 71 | - | - | -
COc1ccc(NC(=O)c2ccccc2NC(=O)c2ccco2)cc1 | - | - | - | - | - | 62.6
O=C(N/N=C/C=C/c1ccccc1[N+](=O)[O-])c1cccnc1 | - | - | - | - | - | 72
O=C(c1cc(Cl)ccc1Cl)N1CCOCC1 | -72 | - | - | - | - | -
O=C(Cc1c[nH]c2ccccc12)N1CCc2ccccc21 | - | - | - | - | - | 74.6
CCOc1ccccc1NC(=O)c1ccc(C(=O)Nc2ccccc2OCC)nc1 | - | - | - | - | - | 72.0
Cc1ccc2nc(SCC(=O)Nc3ccc(C(N)=O)cc3)[nH]c2c1 | - | - | - | - | - | -
O=C(COc1cccc(C(F)(F)F)c1)Nc1ccc2[nH]ncc2c1 | - | - | - | - | - | -
COc1cc(C2NC(=O)NC(C)=C2C(=O)OCC2CCCO2)cc(OC)c1OC (stereo unspecified) | - | - | - | - | - | -
Nc1nn(-c2cccc(F)n2)cc1-c1ccccc1 | - | - | 62 | - | - | .
Cc1cccc(NC(=O)c2ccc(N3CCCCC3)c([N+](=O)[O-])c2)n1 | - | - | 62 | - | - | -
Cn1cnnc1SCC(=O)NCCc1ccc(Cl)cc1Cl | - | - | - | - | - | -
Cc1[nH]c2ccccc2c1C(=O)CSc1ccccn1 | - | - | - | - | - | 53
SMILES | HSF1 inhib | HSP90 refold inh | HSF-1 act | DAX1 inh | FXN GAA850 act | AHR activator
CCOC(=O)CC(NC(=O)c1cccc2c1C(=O)N(Cc1cccnc1)C2)c1ccc(OCC)c(OC)c1 (stereo unspecified) | - | - | - | - | - | -
N/C(=N\c1nc2c(c(=O)[nH]1)CCC2)Nc1ccccc1C(F)(F)F | - | - | 56.2 | - | - | -
NS(=O)(=O)c1ccc(Sc2ccc3c(c2)CCC3)nc1 | - | - | - | - | - | -
O=C(Cn1nnc(-c2ccccc2Cl)n1)NCc1ccc2c(c1)OCO2 | - | - | - | - | - | 64.0
O=[N+]([O-])c1ccc2c3n([n+]([O-])c2c1)CCN=C3c1ccc(Cl)cc1 | - | . | - | - | - | 48.1
CCCCN(C(=O)COc1ccc(C)cc1OC)c1c(N)n(CCC)c(=O)[nH]c1=O | -69 | - | - | - | - | -
COC(=O)CN1C(=O)S/C(=C/c2cc(C)n(C)c2C)C1=O | - | - | - | - | 8.8 | -
COc1ccc(C(=O)Cn2c(C(=O)/C=C/c3ccccc3)nc3ccccc32)cc1 | - | - | 341 | - | - | -
CC1CCCC(C)N1CC(O)COCc1ccccc1F (stereo unspecified) | - | - | - | - | - | -
CC(C)C(NC(=O)c1ccc2c(c1)OCO2)C(=O)N/N=C/c1cccs1 (stereo unspecified) | - | - | - | - | - | -
Cc1ccc(S(=O)(=O)NCC(c2ccco2)S(=O)(=O)c2ccccc2)cc1 (stereo unspecified) | - | . | - | - | - | -
O=C(O)C1CC2CCC1CC2 (stereo unspecified) | . | . | . | - | - | .
COc1cccc(C=NNc2nc3ccccc3s2)c1OC | . | . | . | 6.8 | - | .
Cc1cc(NC(=O)c2cccc(Oc3ccccc3)c2)n[nH]1 | - | - | - | - | - | 65.8
CCOC(=O)C(=Cc1ccc(-c2ccsc2C(=O)OC)o1)C(=O)OCC | - | - | 90.0 | - | - | -
O=S(=O)(N1CCCCC1)N1CCN(c2cc(Cl)ccc2Cl)CC1 | - | - | - | - | - | -
NC(=O)C1(NC(=O)[C@@H]2CC3(CC(c4cccc(NC(=O)[C@@H]5CCC(=O)N5)c4)=NO3)CN2C(=O)c2cnccn2)CC1 (stereo partly specified) | - | - | - | - | - | -
Nc1nc(SCC(=O)Nc2ccc([N+](=O)[O-])cc2Br)n[nH]1 | - | - | 57.8 | - | - | -
O=C(c1ccc(N2CCCC2)c([N+](=O)[O-])c1)N1CCN(S(=O)(=O)c2ccccc2)CC1 | . | . | . | - | - | .
COc1ccc(/C=C/C(=O)N(C(C)C)C(C)C)cc1Br | - | - | 99.4 | - | - | -
c1ccc2c(Nc3nc(N4CCOCC4)c4ccccc4n3)cccc2c1 | - | - | - | - | - | 71
CCCc1c(C(=O)Nc2ccc(C(F)(F)F)cc2)cnn1-c1ccccc1 | - | - | - | - | - | 110
CCOC(=O)c1ccc2[nH]c3c(c2c1)CCCC3O (stereo unspecified) | - | - | - | - | - | -
CCOC(=O)C(=CNc1ccc(S(N)(=O)=O)cc1)C(=O)OCC | - | - | - | - | - | -
CC(/C=N/Nc1nnc2c(n1)[nH]c1ccccc12)=C\c1ccco1 | - | - | - | - | - | 72.9
SMILES | HSF1 inhib | HSP90 refold inh | HSF-1 act | DAX1 inh | FXN GAA850 act | AHR activator
O=C(CSC1=Nc2ccccc2C2CC=NN12)NCc1ccco1 (stereo unspecified) | . | . | . | - | - | 66
CS(=O)(=O)Nc1ccc(C(=O)NCCSCc2ccccc2)cc1 | - | - | - | 5.4 | - | -
Cc1ccc(C(=O)NCC(=O)Nc2ccccc2C)o1 | . | . | . | - | - | .
CCN(C(=O)c1cccs1)C1CCS(=O)(=O)C1 (stereo unspecified) | - | . | - | - | - | .
CCN1C(=O)/C(=C\N2CCCCCC2)SC1=S | - | - | 67 | - | - | -
Cc1ccc(F)cc1C(=O)N1CCCCC1c1cc(C(=O)NCc2ccccc2)no1 (stereo unspecified) | . | . | . | . | - | .
O=C(NC(c1ccc(Cl)cc1)c1ccccn1)C1CCN(CCOc2ccc(Cl)cc2Cl)CC1 (stereo unspecified) | . | . | . | . | - | .
C/C(=N\N(Cc1ccccc1)c1ccccc1)c1ccncc1 | - | - | - | - | - | -
